Calls of active or inactive are those of the source.
Experiments:
[1] = compound effects on lung adenocarcinoma cell viability – A549, calcein-AM fluorescence, 48 h, basal, profiling panel (AID 1162); conditions: higher = more signal
[2] = compound effects on differentiated 3T3-L1 adipocyte viability – cell-based, 3T3-L1 adipocytes, calcein-AM fluorescence, 48 h, basal, profiling panel (AID 1163); conditions: 3T3-L1 adipocytes viability, higher = more signal
[3] = compound effects on hepatocellular carcinoma cell viability – HepG2, calcein-AM fluorescence, 48 h, basal, profiling panel (AID 1164); conditions: higher = more signal
[4] = compound effects on multiple myeloma cell viability – MM1S, calcein-AM fluorescence, 48 h, basal, profiling panel (AID 1165); conditions: higher = more signal
[5] = calcein-AM signal in unstimulated myeloma cells – cell-based, calcein-AM fluorescence, 48 h, PK04 Diversity Set, profiling panel (AID 1166); conditions: RPMI8226 myeloma viability, higher = more signal;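 further: cells grown under basal conditions without added stimulus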
[6] = JC-1 mitochondrial signal, unstimulated HepG2 cells – cell-based, JC-1 fluorescence, 24 h, 100 nL compound, profiling panel (AID 1167); conditions: HepG2 mitochondrial potential, higher = more signal
[7] = JC-1 mitochondrial signal, unstimulated adipocytes – cell-based, JC-1 fluorescence, 3T3-L1 adipocytes, 24 h, 100 nL compound, profiling panel (AID 1168); conditions: JC-1 mitochondrial fluorescence, higher = more signal, called active from +8 up or from −8 down
[8] = JC-1 mitochondrial signal, unstimulated myeloma cells – cell-based, JC-1 fluorescence, RPMI8226, 24 h, 100 nL compound, profiling panel (AID 1169); conditions: JC-1 mitochondrial potential fluorescence, higher = more signal
[9] = JC-1 mitochondrial signal, unstimulated MM1S myeloma – cell-based, JC-1 fluorescence, 24 h, 100 nL compound, profiling panel (AID 1170); conditions: MM1S mitochondrial potential, higher = more signal
[10] = resazurin metabolic signal in A549 cells – cell-based, resazurin fluorescence, 24 h, PK04 Diversity Set, profiling panel (AID 1171); conditions: A549 viability, higher = more signal, called active from +8 up or from −8 down
Further: test concentration not given here.

Compound	z-score [1]	z-score [2]	z-score [3]	z-score [4]	z-score [5]	z-score [6]	z-score [7]	z-score [8]	z-score [9]	z-score [10]
COCCOC(=O)N1C(=O)[C@@]2(c3cc(C#CCCO)ccc31)[C@H](c1ccc(O)cc1)N1[C@H](c3ccccc3)[C@H](c3ccccc3)OC(=O)[C@H]1[C@@H]2C(=O)Nc1nc2ccccc2s1	0.615	1.62	-0.425	-0.24	-1.53	-3.45	-2.22 (inactive)	-0.684	-1.11	-0.192 (inactive)
COc1ccc(NN2C(C(O)c3cc(OC)c(OC)c(OC)c3)C=CC3C(=O)N(C4CCCCC4)C(=O)C32)cc1 (stereo not given)	-0.753	-1.42	1.17	0.651	-0.177	0.861	-0.569 (inactive)	0.00692	-1.78	0.239 (inactive)
O=C1O[C@@H](c2ccccc2)[C@@H](c2ccccc2)N2[C@@H](c3ccc(OCCO)cc3)[C@]3(C(=O)Nc4ccc(C#CCCO)cc43)[C@@H](C(=O)N3CCN(c4ncccn4)CC3)[C@H]12	0.848	0.38	-0.17	0.0057	0.442	0.0349	1.88 (inactive)	-0.623	0.173	0.293 (inactive)
C=CC(=O)O[C@@H](Cc1ccccc1)[C@H]1C2C=CCCC=C2CN1Cc1cccc(Cl)c1 (stereo not given in full)	1.07	0.392	0.216	-3.14	-2.84	0.687	0.0156 (inactive)	-0.233	0.453	1.11 (inactive)
O=C1O[C@H](c2ccccc2)[C@H](c2ccccc2)N2[C@H]1[C@@H](C(=O)Nc1nc3ccccc3s1)[C@]1(C(=O)Nc3ccc(C#CC4=CCCCC4)cc31)[C@H]2c1ccccc1OCCO	-0.639	0.313	-0.557	-1.63	-1.07	-2.86	-1.06 (inactive)	-0.798	-1.46	-0.893 (inactive)
CCN1C(C)=C(C(=O)OC)[C@@H](c2ccccc2)N2C(=O)[C@](O)(C(=O)OC)[C@@H](c3ccccc3)C(C(=O)c3ccccc3)=C12	0.804	0.439	0.534	0.144	-0.623	4.64	0.454 (inactive)	-0.602	0.229	2.64 (inactive)
CN(C)c1ccc(C(O)C2C=CC3C(=O)NC(=O)C3N2Nc2ccc(Cl)cc2Cl)cc1 (stereo not given)	-0.602	0.117	-0.675	0.463	-0.792	-1.26	-1.06 (inactive)	-0.752	0.261	-0.555 (inactive)
COCCCNC(=O)[C@@]1(Sc2ccc(C)cc2)CC(=O)N(Cc2cc(C(F)(F)F)cc(C(F)(F)F)c2)[C@@H]1c1ccc(CO)cc1I	0.697	1.34	-0.632	-2.24	-2.34	0.0901	0.135 (inactive)	-0.00613	-0.315	0.555 (inactive)
O=C(NCc1ccccc1)[C@@]1(Cc2ccccc2)COC(c2ccc(OCCCO)cc2)=N1	-1.65	-2.05	-2.78	-3.58	-3.06	-2.97	0.558 (inactive)	-1.06	-2.9	-2.77 (inactive)
COc1ccc(CCN2C(=O)[C@@]3(c4ccc([N+](=O)[O-])cc4)CC(=O)N(CC45CC6CC(CC(C6)C4)C5)[C@@H]3c3ccc(CO)cc32)cc1	1.44	0.0861	0.71	0.0097	-0.346	0.0982	0.0691 (inactive)	-0.0825	0.997	0.616 (inactive)
C=CC[C@]1(C(=O)OC)N=C(c2ccc(OCCCO)cc2)O[C@H]1c1ccccc1CN=[N+]=[N-]	-0.844	1.51	-1.09	-2.04	-2.24	-0.000782	0.21 (inactive)	-1.01	0.734	-0.179 (inactive)
Cc1ccc(S[C@]2(C(=O)NC(C)C)CC(=O)N(C3Cc4ccccc4C3)[C@@H]2c2ccc(CO)cc2)cc1	0.0188	2.29	0.0794	0.549	-1.02	0.0355	-0.636 (inactive)	0.758	0.643	-0.0208 (inactive)
CO[C@H]1COC(=O)[C@H](C)NC(=O)CC=C[C@@H](C)[C@H](NS(=O)(=O)c2ccc(C)cc2)COC(=O)CC=C[C@@H]1C	-0.199	1.76	-0.261	0.436	0.769	0.645	-0.236 (inactive)	-0.081	0.753	0.317 (inactive)
CO[C@@H]1COC(=O)[C@@H]2CCCN2C(=O)CC=C[C@@H](C)[C@H](OC)COC(=O)[C@@H]2CCCN2C(=O)CC=C[C@H]1C	0.798	0.185	1.21	0.283	0.142	-0.123	1.15 (inactive)	-0.695	2.22	1.82 (inactive)
C=CCC(OC(C)=O)[C@@H]1[C@@H](N(Cc2cccc3ccccc23)C(=O)Cc2ccc(F)cc2)c2cc(OCCCO)ccc2N1C(=O)Cc1ccc2ccccc2c1 (stereo not given in full)	0.677	-0.399	0.607	0.853	-0.538	1.72	0.38 (inactive)	-0.0877	-0.24	0.775 (inactive)
C=C(COC)C(=O)CC[C@H](OC(=O)c1ccccc1-c1ccccc1C(=O)O)c1cccc(OCCO)c1	-0.339	-0.765	-2.08	-1.12	-0.28	-2.01	0.414 (inactive)	0.231	-0.0895	-1.46 (inactive)
Cc1ccc(S[C@]2(C(=O)NC(C)C)CC(=O)N(Cc3cc(C(F)(F)F)cc(C(F)(F)F)c3)[C@@H]2c2ccc(CO)cc2I)cc1	0.813	-0.477	0.678	-1.66	-2.24	0.517	0.667 (inactive)	-0.455	-1.79	-0.101 (inactive)
COCCOC(=O)N1C(=O)[C@@]2(c3cc(C#CCC(C(=O)OC)C(=O)OC)ccc31)[C@H](C(=O)N1CCN(c3ncccn3)CC1)[C@H]1C(=O)O[C@H](c3ccccc3)[C@H](c3ccccc3)N1[C@@H]2c1ccc(O)cc1	1.65	-0.287	2.17	0.613	-0.188	0.88	2.64 (inactive)	-0.203	-0.0423	0.0359 (inactive)
O=C1C2C=CC(C(O)c3ccccc3)N(n3cnnc3)C2C(=O)N1Cc1ccccc1 (stereo not given)	0.668	-0.0533	0.765	0.2	-1.68	0.323	0.129 (inactive)	-0.605	0.474	-1.05 (inactive)
C=CCN1C(=O)[C@]2(O[C@H](CCn3cc(CCO)nn3)[C@@H]([Si](C)(C)c3ccc(OC)cc3)[C@@H]2C)c2cc(NC(=O)c3ccc(OC)cc3)ccc21	-0.423	0.727	-0.792	-2.7	-4.31	3.04	1.61 (inactive)	-1.09	0.122	-2.65 (inactive)
CC1=C([C@H](O)CCc2ccccc2)[C@H](CO)[C@@H]2C(=O)N(Cc3ccccc3)C(=O)[C@@H]2C1	-0.286	-0.0776	-0.352	-0.0162	0.445	0.567	0.714 (inactive)	0.331	-1.5	0.76 (inactive)
C=CC[C@]1(C(N)=O)N=C(c2ccc(OCCCO)cc2)O[C@H]1c1ccccc1CN=[N+]=[N-]	0.919	2.24	-0.509	-0.562	-1.37	2.69	-0.436 (inactive)	-0.434	0.501	0.01 (inactive)
COCCOC(=O)N1C(=O)[C@@]2(c3cc(C#CC4=CCCCC4)ccc31)[C@H](C(=O)NC[C@H](O)c1ccccc1)[C@H]1C(=O)O[C@H](c3ccccc3)[C@H](c3ccccc3)N1[C@@H]2c1ccc(OCCO)cc1	-0.602	-0.39	-0.199	-1.89	-1.63	-1.92	0.449 (inactive)	-0.704	-1.65	-0.355 (inactive)

Source: PubChem BioAssay
